Assay outcomes as filed in PubChem.
G9a block – inhibitors of human histone lysine methyltransferase G9a; G9a H3K9 monomethylation, AlphaScreen, 2 h; Q96KQ7; Potency, µM (highest dose often 102 µM), inactives show at the top dose activity, negative = inhibition, actives largely listed as inhibitors; AID 504332; actives 8.8% (n = 350,000); also: potency is read from the fitted curve at half-maximal effect; % is scaled to controls: 0 for no effect and ±100 for the full control effect; nearly all actives have a fitted effect of over 75% in size
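AlphaScreen detection with an anti-monomethyl H3K9 antibody quantified product after a 2 h room-temperature reaction containing 500 nM biotinylated H3K9 peptide, 20 µM SAM and 20 nM enzyme, which had been preincubated 15 min with compound.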
HP1b binding inh – HP1-beta chromodomain-methylated histone interaction inhibition | P83916 | AlphaScreen HP1-beta / biotin-H3K9me3 peptide binding | Potency, µM (top dose mostly 114 µM), for the others: top-dose activity change, negative = inhibition, hits mostly inhibitors | actives 0.56% (n = 390,000); also: potency is read from the fitted curve at half-maximal effect; nearly all actives have a fitted effect of over 70% in size
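Compound inhibition of the preformed complex between 50 nM HP1-beta and 50 nM biotinylated H3K9me3 peptide was read by AlphaScreen. Buffer was PBS pH 7.4 with 0.01% Tween-20. Incubations ran 30 min at room temperature, with 10 ug/mL donor/acceptor beads.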
BAZ2B block – BAZ2B (human) inhibition | Q9UIF8 | AlphaScreen BAZ2B-H3K14Ac peptide displacement | Potency, µM (titrated, usually from 114 µM), for the others: top-dose activity change, negative = inhibition, hits mostly inhibitors | actives 4.4% (n = 360,000) | AID 504333; also: potency is read from the fitted curve at half-maximal effect; % is scaled to controls: 0 for no effect and ±100 for the full control effect; nearly all actives have a fitted effect of over 60% in size
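Multi-concentration screen (max 110 uM) measuring displacement of acetylated histone H3 peptide from BAZ2B by AlphaScreen, using 50 nM protein, 50 nM peptide and 10 ug/mL streptavidin donor plus Ni-chelate acceptor beads.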
CtBP-E1A inh – inhibitors of CtBP/E1A interaction; AlphaScreen GST-E1A/His-CtBP binding, 1536-well; stronger effect = lower value; activity change, % (concentration not given with the values); actives 0.49% (n = 340,000); AID 651724; in the data active = activity change below about -65%; inconclusive = mostly about -30% to -63%; also: % is scaled to controls: 0 for no effect and ±100 for the full control effect
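GST-E1A and His-tagged CtBP (125 nM each as 5X stock) were preincubated with pin-transferred compound for 2 h at 37 °C in the dark, then glutathione donor and nickel acceptor beads were added for 1 h before AlphaScreen reading.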
JMJD2A Tudor – blocks the human JMJD2A Tudor domain. actives 4.4% (n = 390,000). AlphaScreen JMJD2A-Tudor / H3K4me3 peptide binding. Potency, µM (highest dose often 114 µM), without a hit: top-dose activity change, negative = inhibition, actives largely listed as inhibitors; also: potency is read from the fitted curve at half-maximal effect; % is scaled to controls: 0 for no effect and ±100 for the full control effect; nearly all actives have a fitted effect of over 50% in size
Six1-Eya2 blk – Six1/Eya2 interaction inhibition; Q15475+O00167; AlphaScreen GST-Six1/His-Eya2 binding, biochemical; stronger effect = lower value; activity change, % (concentration not given with the values); actives 0.56% (n = 360,000); in the data active = activity change below about -65%; inconclusive = mostly about -30% to -63%; also: % is scaled to controls: 0 for no effect and ±100 for the full control effect
Target sequence (O00167 whole entry, looked up): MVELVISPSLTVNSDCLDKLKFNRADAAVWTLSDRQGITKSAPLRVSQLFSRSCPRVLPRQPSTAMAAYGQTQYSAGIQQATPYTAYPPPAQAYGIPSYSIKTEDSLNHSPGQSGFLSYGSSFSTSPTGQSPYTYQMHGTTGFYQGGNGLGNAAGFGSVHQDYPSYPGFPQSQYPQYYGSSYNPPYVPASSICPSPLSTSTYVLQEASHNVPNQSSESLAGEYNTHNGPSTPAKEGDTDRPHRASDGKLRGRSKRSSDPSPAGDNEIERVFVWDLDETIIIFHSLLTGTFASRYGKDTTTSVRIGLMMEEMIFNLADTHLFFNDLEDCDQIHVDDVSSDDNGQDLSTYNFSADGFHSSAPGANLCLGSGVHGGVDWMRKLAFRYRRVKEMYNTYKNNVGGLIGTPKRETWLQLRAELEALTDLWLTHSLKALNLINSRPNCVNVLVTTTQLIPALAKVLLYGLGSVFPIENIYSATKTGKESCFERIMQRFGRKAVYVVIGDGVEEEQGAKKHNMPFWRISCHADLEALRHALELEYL
Target sequence (Q15475 whole entry, looked up): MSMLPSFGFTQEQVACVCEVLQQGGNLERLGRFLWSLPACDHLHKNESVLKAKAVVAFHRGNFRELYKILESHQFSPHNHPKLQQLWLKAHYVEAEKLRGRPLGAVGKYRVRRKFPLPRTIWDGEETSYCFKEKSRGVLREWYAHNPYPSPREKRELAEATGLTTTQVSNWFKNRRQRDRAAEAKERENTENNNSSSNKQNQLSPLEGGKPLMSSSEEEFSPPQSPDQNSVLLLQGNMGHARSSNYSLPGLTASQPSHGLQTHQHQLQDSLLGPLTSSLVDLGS
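Homogeneous AlphaScreen proximity assay pairing GST-Six1 with His-tagged Eya2 (added as 5X mix: 250 nM and 500 nM) in 50 mM Tris pH 8.0, 300 mM NaCl, 1 mM TCEP. Glutathione donor and nickel acceptor beads; 1 h, 37 °C, dark.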
Active calls of the source: *; ? = inconclusive; nt = no result given; [ ] = remark or other dose. This is a sample that favours compounds with a hit; in the whole collection about 10% have one here. Unless noted, calls follow the shape of the dose curve; as a rule, active = well fitted inhibition curve with a large enough effect; inconclusive = small, poorly fitted or top-dose-only effect; inactive = no such curve, though single readings can be large or run the other way.

SMILES	G9a block	HP1b binding inh	BAZ2B block	CtBP-E1A inh	JMJD2A Tudor	Six1-Eya2 blk
CCN1CCN(C(CC(C)C)c2nnnn2CS(=O)(=O)c2ccc(C)cc2)CC1 (stereo not given)	?	26%	?	0	-5%	0
CN1CCN(CCC(=O)N2c3ccccc3Sc3ccc(Cl)cc32)CC1	?	-4%	79µM*	-12	?	-1
COc1ccccc1C(=O)N(Cc1nc(-c2cccc(C)c2)no1)C(C)C	-4%[59 µM]	19%	-9%	nt	-8%	nt
CCOC(=O)[C@]12CCC=C1N(Cc1ccco1)C(=O)[C@H](CC(=O)NCC1CCCCC1)C2	nt	nt	nt	7	nt	-3
O=[N+]([O-])c1cc(-c2nc3nc4ccccc4nc3n2CCc2ccccc2)cc([N+](=O)[O-])c1	?	57%	16%	0	-2%	7
CCOC(=O)c1c(-c2cccc([N+](=O)[O-])c2)csc1NC(=O)C1CC1	-11%[2.33 µM]	-9%	-36%	-10	-28%	?
CSC1=NC(C)(C)C=C(/C=C/c2ccc(Cl)cc2)N1	28µM*	?	?	13	?	17
O=C(O)c1cccc(-n2cccc2/C=C2/NC(=O)N(c3ccc(Cl)cc3)C2=O)c1	1.4µM*	1.1µM*	1.8µM*	?	0.79µM*	-76*
CN(C)CCNc1ccc(CO)c2sc3ccc(O)cc3c(=O)c12	nt	71µM*	nt	?	50µM*	?
C=CCNC(=O)c1ccc2c(=O)n(Cc3ccccc3OC)c(=S)[nH]c2c1	-1%	49%	11%	nt	-8%	-4
CCc1ccc(C(=O)CSC2=C(C#N)C(c3ccco3)C(C(C)=O)=C(C)N2)cc1 (stereo not given)	40µM*	49%	-3%[57.1 µM]	nt	-10%	nt
CCN(Cc1ccccc1)C1CCN(Cc2ccc(SC)cc2)CC1	?	?	50µM*	-30	2.5µM*	-10
Cc1ccc2nc(Nc3ccc(Br)cc3)nc(-c3ccccc3)c2c1	48%[59 µM]	177%	20%	nt	48%	nt
CC1CCC(NC(=O)CCCn2sc3ccccc3c2=O)CC1 (stereo not given)	22µM*	10%	-16%	-4	?	-4
O=C(O)CN1C(=O)/C(=C\c2cc([N+](=O)[O-])ccc2OCc2ccccc2Cl)SC1=S	35µM*	?	50µM*	0	50µM*	-11
O=C(Nc1ccc(N2CCOCC2)cc1)c1cc2ccccc2o1	-22%[12.7 µM]	15%	-37%	0	-20%	-3
Cc1c(C(=O)N2CCOCC2)oc2c1-c1nn(CC(=O)NCc3ccccc3)cc1CC2	-9%[59 µM]	8%	?	nt	-22%	nt
COc1ccccc1CNC(=O)c1ccc(N2CCCC2)c(NC(=O)NCc2ccc(F)cc2)c1	32%[59 µM]	67%	18%	nt	-5%	nt
CC(=O)O[C@H]1Cc2ccccc2N(C(N)=O)c2ccccc21	2%[59 µM]	nt	nt	nt	nt	nt
Cc1cc(C(=O)COC(=O)c2ccc([N+](=O)[O-])o2)c(C)n1CC1CCCO1 (stereo not given)	45µM*	10%	?	-1	-27%	-8
CC(C)Cn1c(-c2csc3ccccc23)n[nH]c1=S	?	2%	-9%	7	79µM*	9
CCOC(=O)c1c(C)[nH]c(O)c1C=Nc1ccccc1	1%	-17%	50µM*	?	?	-29
Cc1nn2c(=O)cc(COC(=O)c3ccc(NC(=O)c4cccs4)cc3)nc2s1	14%[59 µM]	13%	-30%	nt	-15%	nt
CN(C(=O)c1cccnc1)c1nnc(-c2cnccn2)s1	-6%[2.33 µM]	12%	8%	-2	-4%	1
CCN(CC(=O)NCc1ccc(Cl)cc1)C(=O)C(C)Sc1ccccc1 (stereo not given)	nt	34%	1%	9	-16%	-3
SMILES	G9a block	HP1b binding inh	BAZ2B block	CtBP-E1A inh	JMJD2A Tudor	Six1-Eya2 blk
Cc1ccc(S(=O)(=O)NC(=NC(C)C)c2ccccc2)cc1	15%[0.501 µM]	28%	10%	-3	-17%	-1
Cc1sc2nc3ccc(N4CCCC4)nn3c(=O)c2c1C	35µM*	11%	-2%	-3	-10%	-26
COc1cc2c(cc1OC)-c1cc(=Nc3c(C)cc(C)cc3C)n(C)c(=O)n1CC2	21µM*	-25%[57 µM]	nt	nt	?	nt
CCc1ccc(OCC(=O)Nc2ncn[nH]2)c(Br)c1	-18%[59 µM]	47%	89µM*	nt	-6%	nt
COC(=O)c1ccc(NC(=O)CSc2nc(C)cc(C)c2C(=O)Nc2ccccc2)cc1	1%[59 µM]	14%	6%	nt	-16%	nt
CC(=O)c1ccc(N2CCN(CC(O)COC(c3ccccc3)c3ccccc3C)CC2)cc1 (stereo not given)	8.9µM*	45µM*	25µM*	3	4.5µM*	-2
CCOc1ccccc1CNCCN1CCOCC1	?	36%	?	5	-5%	2
S=c1[nH]nc(-c2ccncc2)n1/N=C/c1cn(-c2ccccc2)nc1-c1ccccc1	?	65%	21%	nt	-18%	0
COc1ccc(C=O)cc1COc1ccc([N+](=O)[O-])c(C)c1	3%	22%	-13%	-13	-15%	-6
CCCCn1nnnc1C(c1cccc2ccccc12)N1CCN(C/C=C/c2ccccc2)CC1 (stereo not given)	nt	nt	nt	-19	nt	-18
Cc1[nH]n(-c2ncc(-c3ccccc3)s2)c(=O)c1C(c1ccc(Cl)cc1)C(C#N)C#N (stereo not given)	?	?	40µM*	1	40µM*	-15
CC(=O)c1ccc(S(=O)(=O)N2CCN(C(=O)c3ccccc3Cc3ccccc3)CC2)cc1	9%[0.501 µM]	19%	-1%	7	-1%	3
COc1ccc(CNC(=O)c2cn(-c3cccc(OC)c3)c(=O)c3ccccc23)cc1	?	35%	5%	nt	2%	nt
C=CCOc1ccccc1CN1CCCCCC1	nt	?	?	2	1.4µM*	-1
C=CCOc1ccc(C2C(C(=O)c3ccco3)=C(O)C(=O)N2Cc2cccnc2)cc1 (stereo not given)	?	44%	-3%	4	-14%[57.1 µM]	-2
O=C(CSc1ncn[nH]1)N1N=C(c2ccc(Cl)cc2)CC1c1ccco1 (stereo not given)	?	27%	14%	-2	-29%	-14
COc1cc(CNn2c(C)n[nH]c2=S)cc(Br)c1OCC(=O)NC(C)(C)C	4µM*	26%	-8%	-1	?	0
Cc1ccc(C(=O)Nc2ccc(Br)cc2)cc1S(=O)(=O)Nc1ccccn1	79µM*	30%	-36%	8	0%	-14
CC1(C)Cc2ccccc2/C(=C/C(=O)N2CCCCCC2)N1	35µM*	0%	56µM*	-18	?	-7
Cc1ccc(NC2(c3ccccc3)C(=O)c3ccccc3C2=O)cc1F	13µM*	-22%	?	nt	?	nt
O=C1c2ccccc2C(=O)c2c1cccc2N1CCOCC1	nt	40µM*	16µM*	-72*	35µM*	-78*
